The panel holds about 83,000 compounds, 20% with a hit somewhere; the sample as a whole holds those more often.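 In brief: 96-well plates, 48 h treatment, single concentration, percent growth endpoint.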 Unmarked numbers belong to inactive results. Active and inactive are the calls of the source. Rule for the calls: active = growth percent below 10; inactive = the rest.
system: HL-60(TB) leukemia; experiment: NCI-60 one-dose screen, 48 h (100 = growth as untreated, 0 = no growth, -100 = all killed); conditions: 10 µM unless noted

Row | SMILES | growth
1 | C1=CC(c2nn3c(-c4ccccc4)nnc3s2)=Cc2ccccc2O1 | 37%
2 | CCCCCc1ccc(S(=O)(=O)Nc2cccc(-c3csc(NC(=O)CN4CCN(C)CC4)n3)c2)cc1 | 35.8%
3 | CC(C)(C)Nc1nc2c(OCCc3ccccc3)cccn2c1-c1ccc(Cl)cc1 | -27.8% (active)
4 | Cc1ccc(CNS(=O)(=O)/N=C2\NC(=O)NC2=C(Cl)Cl)cc1 | 28.6%
5 | CN1CCN(Cc2ccc(NC(=O)c3cncc(C#Cc4cnc5ccc(NC6CCOCC6)nn45)c3)cc2C(F)(F)F)CC1 | -45.2% (active)
6 | COC(=O)c1[nH]nc2c1C1(C(=O)N(C)c3ccccc31)C(C#N)=C(N)O2 (stereo unspecified) | 107%
7 | Cc1ccc(NC(=O)c2ccc(CN3CCN(C)CC3)c(I)c2)cc1Oc1ccc(-c2[nH]nc3ncnc(N)c23)cc1 | 118%
8 | O=C1NC(=C(Cl)Cl)/C(=N/S(=O)(=O)N2CCCCC2CC2(C(F)(F)F)N=N2)N1 (stereo unspecified) | 1.49% (active)
9 | C=C(C=O)[C@@H]1CC[C@]2(C)[C@H](C(=O)C=C3[C@H]4C[C@](C)(C(=O)OC)CC[C@]4(C)CC[C@]32C)[C@@]1(C)CCC#N | -27.3% (active)
10 | Cc1nn(-c2ccccc2)cc1/C=N/Nc1nc(Nc2ccccc2)nc(Nc2ccc(S(N)(=O)=O)cc2)n1 | 4% (active)
11 | N#Cc1cccc(CN2CCc3ncn(Cc4ccc(Cl)cc4)c(=O)c3C2)c1 | 13.5%
12 | CC1(COc2ccc3ncc(C#Cc4cncc(C(=O)Nc5cc(C(C)(C)C)on5)c4)n3n2)COC1 | 23%
13 | CCCCCc1ccc(S(=O)(=O)Nc2cccc(-c3csc(NC(=O)CCCCCN4CCN(C)CC4)n3)c2)cc1 | -41.5% (active)
14 | O=C(CCC(=O)N1CCOCC1)OCCCCCCSc1ccc([N+](=O)[O-])c2nonc12 | -45.4% (active)
15 | Oc1ccc(CSc2nnc(-c3cnccn3)o2)c2cccnc12 | -11.5% (active)
16 | CNC(=O)c1c(NC(=O)c2ccc(F)cc2F)sc2c1CCC(=O)C2 | -12.6% (active)
17 | OC1CCc2c(-c3ccc4ncnc(N5CCc6cc(F)c(Cl)cc65)c4c3)cncc21 (stereo unspecified) | 34.3%
18 | Cc1ccc(NC(=S)NNC(=S)Nc2ccc(C)cc2)cc1 | 97.1%

Row | SMILES | growth
19 | Cc1sc2c(c1C)c(=O)nc1c(-c3nc(-c4ccc(F)cc4)no3)n[nH]n12 | 103%
20 | NC(N)=Nc1ccc(Oc2cccc(NC(N)=Nc3ccc(Cl)c(C(F)(F)F)c3)c2)cc1 | 27.8%
21 | Cc1c(Cl)cccc1S(=O)(=O)Nc1ccc2c(c1)C(=O)N(C1CCC(=O)NC1=O)C2=O (stereo unspecified) | -7.01% (active)
22 | O=C1Nc2cc(OC(F)(F)F)ccc2Oc2ccc(-c3ccnc(N4CCNCC4)c3)cc21 | -41.4% (active)
23 | Cc1ccc(/C=C/CC(=O)Nc2ccc(C(=O)Nc3ccc(F)cc3N)nc2)cn1 | -19.6% (active)
24 | O=C(CSc1nc2ccccc2c(=O)n1-c1ccc(Cl)c(Cl)c1)Nc1ccc(S(=O)(=O)Nc2ccc(Cl)nn2)cc1 | 106%
25 | Clc1ccc2oc3c(NCCCn4ccnc4)c4ccccc4nc3c2c1 | 29%
26 | CN1CCN(c2ccc(Nc3nc(NCCNS(=O)(=O)c4ccc(Cl)cc4)c4sccc4n3)cc2)CC1 | 80.1%
27 | C=C1C(=O)O[C@@H]2/C=C(/C)C3=CC(=O)[C@@](C)(C[C@H](OC(=O)/C(C)=C\C)[C@@H]12)O3 | -11.9% (active)
28 | NC(=S)n1c(=O)n(-c2cccc(C(F)(F)F)c2)c(=O)c2cc(-c3ccc(F)cc3F)ccc21 | -46.8% (active)
29 | CCc1cc2c(cc1Cl)nc1c(=O)[nH]c(=O)nc-1n2CCOCC(C)(C)C | 82%
30 | CN1C(=O)N(c2ccccc2)C2N=C(N/N=C/c3ccccc3)SC21 (stereo unspecified) | -6.56% (active)
31 | Cn1ccnc1C(=O)/C=C/c1ccc(NC(=O)c2ccc(F)cc2)cc1 | 11.8%
32 | CCN(CC)S(=O)(=O)c1ccc(-c2nc(C(Cl)Cl)nc3cc(C)nn23)cc1 | -9.17% (active)
33 | N#Cc1c(Nc2ccccc2)nn2c(-c3ccc([N+](=O)[O-])cc3)ccnc12 | 93.9%
34 | Cc1ccc(-c2nnc3sc(C4=Cc5ccccc5OC=C4)nn23)cc1 | 85%
35 | C#Cc1nc(C2=C(C)C(OC(=O)CCC(=O)O)CC2)cs1 (stereo unspecified) | 101%
36 | O=C(NNc1nc2cc(F)ccc2n2c(CN3CCC(O)C3)ccc12)c1cnccn1 (stereo unspecified) | -14.8% (active)

Reference: PubChem BioAssay (NCI)
